Paper PMC4336329 (PLoS ONE, 2015)
In all, about 310,000 compounds went through this assay and about 14,000 (4.5%) showed an effect of 50% or more. Effects have a minus sign here. Only a selection was taken, and strong results are over-represented in it overall.

Molecular target: human ether-à-go-go-related gene (hERG) potassium channel (human, UniProt Q12809)
Experiment: primary screen, population patch clamp on CHO cells stably expressing hERG; higher = less effect of the substance
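Also: peak tail current of the secondary pulse compared with the same well before compound.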

Chain of human ether-à-go-go-related gene (hERG) potassium channel (Q12809 whole entry, looked up): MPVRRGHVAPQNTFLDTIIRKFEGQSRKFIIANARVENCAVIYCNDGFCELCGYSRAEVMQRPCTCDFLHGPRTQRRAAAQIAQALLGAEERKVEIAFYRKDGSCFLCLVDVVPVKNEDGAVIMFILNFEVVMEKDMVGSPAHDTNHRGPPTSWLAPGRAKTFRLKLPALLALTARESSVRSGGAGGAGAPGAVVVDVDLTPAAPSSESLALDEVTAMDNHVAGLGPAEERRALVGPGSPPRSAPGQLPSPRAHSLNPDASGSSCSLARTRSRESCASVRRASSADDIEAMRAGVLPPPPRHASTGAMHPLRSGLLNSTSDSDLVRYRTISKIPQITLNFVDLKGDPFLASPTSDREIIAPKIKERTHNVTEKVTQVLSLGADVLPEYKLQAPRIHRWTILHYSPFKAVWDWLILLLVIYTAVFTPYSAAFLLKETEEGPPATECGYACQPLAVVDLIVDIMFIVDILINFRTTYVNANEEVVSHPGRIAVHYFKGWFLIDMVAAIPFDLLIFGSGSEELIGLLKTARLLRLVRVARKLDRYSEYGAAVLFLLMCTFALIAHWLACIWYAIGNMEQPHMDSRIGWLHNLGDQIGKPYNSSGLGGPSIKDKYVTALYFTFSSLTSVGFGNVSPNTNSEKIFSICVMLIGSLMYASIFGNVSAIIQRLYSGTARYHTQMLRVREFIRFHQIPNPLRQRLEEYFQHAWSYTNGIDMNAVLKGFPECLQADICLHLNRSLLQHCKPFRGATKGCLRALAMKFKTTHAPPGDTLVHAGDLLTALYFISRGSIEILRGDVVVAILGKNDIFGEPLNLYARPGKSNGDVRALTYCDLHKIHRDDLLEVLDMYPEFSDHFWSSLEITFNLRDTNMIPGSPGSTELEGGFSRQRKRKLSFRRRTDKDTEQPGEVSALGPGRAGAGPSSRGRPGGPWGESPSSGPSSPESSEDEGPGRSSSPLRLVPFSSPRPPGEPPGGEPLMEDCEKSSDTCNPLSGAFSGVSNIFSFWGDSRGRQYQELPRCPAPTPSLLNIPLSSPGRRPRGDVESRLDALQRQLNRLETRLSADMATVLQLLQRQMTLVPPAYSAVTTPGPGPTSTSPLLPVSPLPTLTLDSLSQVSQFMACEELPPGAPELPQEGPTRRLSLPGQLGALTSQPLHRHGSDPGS

SMILES	hERG current change (%, negative = inhibition) at 10uM [%]
COc1cccc(C(=O)NCC2(c3ccccc3)CCCC2)c1OC	3.79
CCc1cc(=O)oc2c(C)c(OCC(=O)N3CC[C@@]4(O)CCCC[C@H]4C3)ccc12	-14.6
CCO[C@@H]1OC(C(N)=O)=C[C@H](c2cn(C(C)=O)c3ccccc23)[C@H]1CCCO	6.45
CC1CC(C)CN(c2ncnc3c2cnn3-c2ccc(Cl)cc2)C1 (stereo not shown)	3.17
CCC(C(=O)c1ccc(O)cc1)c1ccccc1 (stereo not shown)	-5.56
OCC(O)C1OC(Nc2ccc(Br)cc2)C(O)C1O (stereo not shown)	16.7
O=C(COC(=O)CC1CC2CCC1C2)NC(=O)NCc1ccco1 (stereo not shown)	-4.89
COc1ccc(S(=O)(=O)Cc2ccc(C(=O)N3CCN(c4ccc(Cl)cc4)CC3)o2)cc1	-55.5
O=c1c2ccccc2[nH]c(=S)n1CCCN1CCC(Cc2ccccc2)CC1	-73.6
COc1ccc(CNc2nc3ccccc3n2CCN2CCOCC2)cc1	-64.6
COc1ccc(C2C(C(=O)c3ccco3)=C(O)C(=O)N2CC2CCCO2)cc1OC (stereo not shown)	24.1
Cc1cccc2sc(N(CCCN(C)C)C(=O)CCc3ccccc3)nc12.Cl	-54.1
Cn1c(Sc2ccc(C(F)(F)F)cc2[N+](=O)[O-])nnc1-c1ccccc1	-62.8
Cc1ccc(S(=O)(=O)Nc2cc(-c3nn(C)c(=O)c4ccccc34)ccc2N2CCOCC2)cc1	-57
COCCN(CC1CCCN(C2Cc3ccccc3C2)C1)C(=O)CSC (stereo not shown)	-10.7
COc1ccc(/C=N/NC(=O)c2cccnc2)cc1CN1CCc2cc(OC)c(OC)cc2C1C (stereo not shown)	-40.9
COc1ccccc1NC(=O)Nc1ccccc1C#N	15.6
Cc1ccc(NS(=O)(=O)c2ccc(C(=O)NCc3cccnc3)cc2)cc1	-4.14
CC(C)C[C@H]1CN=C(Nc2ccccc2)N1CC1CCC1	-30.2
CCC1=NC(c2ccccc2OC)N(O)C1(C)C (stereo not shown)	15.9
O=C(Cc1ccccc1)N/N=C/C=C/c1ccccc1[N+](=O)[O-]	1.71
COCCn1c(-c2ccc(F)cc2)nc2oc3cc(OC)ccc3c(=O)c2c1=O	-19.6

SMILES	hERG current change (%, negative = inhibition) at 10uM [%]
O=C(NCc1ccccn1)[C@H]1C[C@@H]1[C@H](NP(=O)(c1ccccc1)c1ccccc1)c1ccccc1	-9
COc1ccc(CNc2nc3ccccc3n2C)c(O)c1	1.38
Cc1ccnn1CC(=O)N/N=C/c1ccc2c(c1)OCO2	-7.72
CCc1ccc(-c2csc3ncn(CC(=O)NCc4ccco4)c(=O)c23)cc1	-4.39
C=CCN1C(=O)C2C(C(=O)NC)C3C=CC2(O3)C1C(=O)NCc1ccc(OC)cc1 (stereo not shown)	0.24
CN1CCN(C(=O)/C(=C\c2ccc3c(c2)OCO3)NC(=O)c2cccs2)CC1	-76.8
CCOC(=O)N1CCN(C(=O)C2CCC(=O)N(Cc3ccc(Cl)cc3)C2)CC1 (stereo not shown)	-40.5
c1ccc(CN2CCN(C(c3ccccc3)c3nnnn3Cc3ccccc3)CC2)cc1 (stereo not shown)	-64.7
CSc1ccc(CN2CCN(C(=O)c3ccncc3)CC2)cc1	-21.4
Cc1cc(N2CCOCC2)n2ncc(-c3ccccc3)c2n1	-18.5
Cc1cc(C)c(CN2CCC(n3nccc3NC(=O)C3CCCC3)CC2)cc1C	-70.7
CCOC(=O)N1CCC(n2c(SCC(=O)N3CCCC3)nc3ccccc3c2=O)CC1	-20.9
CCN(CC)CCCn1c2c(c(SCC(=O)Nc3cccc4ccccc34)nc1=O)CCC2	-56.6
Cc1cccn2c(=O)c(C(=O)NC3CCCCC3)c(O)nc12	31.3
O=C(CNCc1ccccc1)Nc1ccc(Oc2ccccc2)cc1	-18.7
Cc1cccc(N(Cc2cc3ccccc3[nH]c2=O)C(=O)c2ccco2)c1C	4.51
CC(CN1CCCCC1)C(=O)NNC(=O)C12CC3CC(CC(C3)C1)C2 (stereo not shown)	3.74
O=C(Nc1cccc(Cl)c1)c1nc[nH]c1C(=O)N1CCN(c2ccccc2)CC1	8.06
COc1ccccc1-c1cc(C(=O)N/N=C\c2cnn(C)c2C)c2ccccc2n1	-3.85
COc1ccc(CNCc2ccc3c(c2)OCO3)cc1Br.O=C(O)C(=O)O	-23.1
CCc1ccc2[nH]c(=O)c(CN(CCO)C(=O)NCc3ccccc3)cc2c1	3.64
CN1CCN(C(=O)CN(Cc2ccccc2)S(C)(=O)=O)CC1	25.7

SMILES	hERG current change (%, negative = inhibition) at 10uM [%]
COc1ccc(NC(=O)CS(=O)CC(=O)Nc2ccc(-n3cnnn3)c(C)c2)cc1 (stereo not shown)	12.4
CCCCN(C(=O)c1ccc(-c2ccc(Cl)cc2)o1)c1c(N)n(CCC)c(=O)[nH]c1=O	0.856
OCCC1CN(CCCn2cccn2)CCN1Cc1ccccc1 (stereo not shown)	-8.62
CCn1c(SCc2cccc(F)c2)nnc1-c1ccncc1	-8.82
Cc1nnc(C)c2c(C)n(Cc3ccc4c(c3)OCO4)c(C)c12	-71.4
COc1ccccc1C(=O)NC(C)c1cccc2ccccc12 (stereo not shown)	8.02
Cc1cc(C)c2nc(N3CCC(C(=O)NCCN4CCOCC4)CC3)sc2c1	-10.5
CN1CCN(C2=Cc3ccc(Cl)cc3Sc3ccc(F)cc32)CC1.CS(=O)(=O)O.O	-14.8
CCOC(=O)c1cc(C(O)(C(=O)OC)C(F)(F)F)c(/N=C/N(C)C)o1 (stereo not shown)	-6.94
O=C(NCCN1CCOCC1)c1cc(Sc2ccccc2Cl)nc2ccccc12	-27.1
O=C(NCc1ccccc1)c1ccc(N2CCC3(CC2)CC(c2ccc(Cl)cc2)=NO3)c([N+](=O)[O-])c1	11.6
COC(=O)c1sccc1NC(=O)c1cc(C)on1	4.01
Cn1c(SCCCC(=O)c2ccc(Br)cc2)nnc1-c1ccncc1	-70.2
NC(=O)c1ccsc1NC(=O)COC(=O)C1CCCN1C(=O)c1cccs1 (stereo not shown)	-63
CC(C)OCCCn1c(=NC(=O)c2cccs2)c(C#N)cc2c(=O)n3ccccc3nc21	-77.6
C=CCn1c(SCC#N)nc2sc(CC)cc2c1=O	-16.5
CCCn1nc2cc(C(=O)NCc3ccc(C)cc3)ccc2c1OCC	-1.4
Cc1cccc(OCC(=O)NNC(=O)c2ccc([N+](=O)[O-])cc2)c1	1.5
CCc1cccc(C)c1NC(=O)COC(=O)Cc1ccsc1	10.4
CCOC(=O)C1(Cc2ccccc2)CCN(C2Cc3ccccc3C2)CC1	-66.4
O=C(N/N=C/c1ccc(O)c([N+](=O)[O-])c1)c1ccncc1	-7.5
CN1CCN(c2ccccc2NC(=O)COc2ccccc2)CC1	-48.4

SMILES	hERG current change (%, negative = inhibition) at 10uM [%]
Oc1cccc(/C=N/Nc2ccc(Cl)nn2)c1O	8.72
COc1ccc(OCC(=O)N2CCN(C(=O)Cc3ccccc3)CC2)cc1	-32.5
COc1ccc(OC)c(C2=NOC(C(=O)Nc3cc(C)on3)C2)c1 (stereo not shown)	17.2
COC(=O)c1ccc(CN2CCCC(CO)(Cc3ccccc3F)C2)cc1 (stereo not shown)	-32.7
O=C(NCCc1c[nH]c2ccccc12)/C(=C\c1cccnc1)NC(=O)c1ccccc1Br	-65.1
CCOC(=O)c1sc(NC(=O)CSc2nc(C)cc(C(F)(F)F)n2)c(C#N)c1C	4.26
COc1ccc(C(C)NC(=O)c2ccc(Cl)cc2)cc1OC (stereo not shown)	0.0898
Cc1ccc(NC(=O)COC(=O)CCC(=O)c2cccs2)cc1	-6.94
CCc1ccc(NC(=O)C(=O)N/N=C(\C)CC(=O)NCCOC)cc1	-2.99
CCN(C(=O)COC(=O)c1ccccc1NCCO)C1CCS(=O)(=O)C1 (stereo not shown)	-5.97
Cc1cc(C(=O)NNC(=S)Nc2ccccc2C)cs1	18.8
O=C(Cc1ccccc1[N+](=O)[O-])N/N=C/c1cccnc1	10
COCCN=c1scc(-c2ccc3c(c2)NC(=O)CO3)n1/N=C(\C)c1ccc(O)cc1	-8.23
O=C(NCC1CCCO1)c1cn(Cc2ccccc2)nc1-c1ccccc1 (stereo not shown)	-0.0253
Fc1ccc(Cn2nnnc2CN2CCN(C3CCCCC3)CC2)cc1	-45.4
CCS(=O)(=O)N1CCC(C(=O)Oc2ccccc2OC)CC1	18.5
CCN1CCN(c2ccc(S(=O)(=O)N3CCCCC3)cc2NC(=O)Cc2ccccc2)CC1	-33.5
CC(C)(C)NC(=O)c1cnn2c1NC(c1ccc(F)cc1)CC2C(F)(F)F (stereo not shown)	2.13
O=[N+]([O-])c1cc(C(F)(F)F)ccc1N1CCN(S(=O)(=O)c2ccc3ccccc3c2)CC1	9.11
